Pf Dd2 inh: P. falciparum Dd2 growth inhibitors, primary screen, SYBR Green fluorescence, single dose replicates; 72 h; hits give low values; activity change, % at 10 µM; 94,000 compounds, 2.3% hits; in the data active means activity change below about -80%; inconclusive means no clear call, values can overlap the other calls
T cruzi growth-1: T. cruzi intracellular proliferation inhibitors, primary screen, cell-based, beta-gal Tulahuen parasites, NIH3T3 host, luminescence. 77,000 compounds, 5.9% hits. inhibition, % at 8.34 µM. T. cruzi beta-gal in NIH3T3, GalScreen luminescence, 90 h. AID 624255, 2012;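 active means mean inhibition above about 93%, with at least 55% of replicates each passing it, limit read from the data, passing the limit was not always enough; inconclusive means only one of those two conditions holds; inactive means neither condition holds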
C diff growth: C. difficile growth inhibitors, primary screen, HTS; Clostridium difficile clinical isolate growth, OD600, 24 h; hits give low values; growth activity, negative = inhibition, % at 16 µg/mL (by protocol); 86,000 compounds, 0.25% hits;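 active means mean growth activity at or below -80% and every replicate also at or below -80%; inconclusive means mean at or below -80% but some replicate above -80%; inactive means mean growth activity above -80%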;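 further: 0% = DMSO wells and -100% = levofloxacin 16 µg/mL wells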
T cruzi growth-2: T. cruzi intracellular proliferation inhibitors, confirmation, cell-based, NIH3T3 host, beta-gal parasite, luminescence, cherry-pick; shares compounds with T cruzi growth-1; T. cruzi beta-gal in NIH3T3, GalScreen luminescence, 90 h; inhibition, % at 8.35 µM; 5,600 compounds, 72% hits; AID 651739, 2012;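 active means mean replicate inhibition above about 95% and at least 55% of replicates individually reaching it, limit read from the data; inconclusive means only one of the two criteria is met; inactive means neither criterion is met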
T cruzi growth-3: inhibitors of intracellular T. cruzi replication, confirmation, NIH3T3 host cells, beta-gal parasites, cherry-pick, set 2; shares compounds with T cruzi growth-1; T. cruzi beta-gal in NIH3T3, GalScreen luminescence, 90 h; inhibition, % at 2.09 µM; 5,600 compounds, 21% hits; AID 651740, 2012;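 active means mean inhibition above about 95%, with at least 55% of replicates also reaching it, limit read from the data; inconclusive means meets just one of the two conditions; inactive means meets neither condition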;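 further: plate controls were neutral control median for no effect and positive control median for full effect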
NIH3T3 tox: cytotoxicity in mouse NIH/3T3 fibroblasts, confirmation, cytotoxicity control for T. cruzi proliferation inhibitor project, cell-based, cherry-pick, single point; shares compounds with T cruzi growth-1; NIH/3T3 viability, CellTiter-Glo ATP luminescence, 90 h; cytotoxicity (signal decrease), % at 8.35 µM; 5,600 compounds, 14% hits; AID 651742, 2012;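 active means mean signal decrease across replicates above about 35% based on untreated-well scatter, with enough replicates individually passing, limit read from the data; inconclusive means no rule stated though some were filed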;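 further: 0% = median of neutral control wells and 100% = median of positive control wells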
3T3 cytotox 2: NIH/3T3 fibroblast cytotoxicity, confirmation, cytotoxicity control, cell-based, cherry-pick, single point, set 2; shares compounds with T cruzi growth-1; 5,600 compounds, 56% hits; inhibition, % at 24.9 µM; NIH/3T3 viability, CellTiter-Glo ATP luminescence, 90 h;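 active means mean loss of cell viability signal at or above a set limit, and enough replicates individually reaching it; inconclusive means meets only the mean limit or only the replicate share; inactive means meets neither condition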;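 further: 0% = median of neutral control wells and 100% = median of positive control wells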
Starred values were filed as active, the others as inactive; ? = inconclusive; . = not tested or not shown; ! = not confirmed by another sample. Rows were chosen to be rich in hits. Some 6.7% of all compounds tested hit in one or more screens of this group.

SMILES	Pf Dd2 inh	T cruzi growth-1	C diff growth	T cruzi growth-2	T cruzi growth-3	NIH3T3 tox	3T3 cytotox 2
C[C@@H]1CCCCO[C@H](CN(C)C(=O)Nc2ccc(C(F)(F)F)cc2)[C@H](C)CN([C@H](C)CO)C(=O)c2cc(NC(=O)C3CCCCC3)ccc2O1	-72	92	13	.	.	.	.
C[C@H](NC(=O)[C@H]1[C@H](CO)[C@H]2Cn3c(cccc3=O)[C@@H]1N2C(=O)C1CCC1)c1ccccc1	.	-16	-2	.	.	.	.
COc1cccc(S(=O)(=O)N2CCCCN3[C@H](CO)[C@@H](c4ccc(C#CC(C)C)cc4)[C@H]3C2)c1	-38	82	21	.	.	.	.
C[C@H]1CN([C@@H](C)CO)C(=O)Cc2cc(NC(=O)Cc3ccccc3)ccc2O[C@@H]1CN(C)Cc1ccc(-c2ccccc2)cc1	-26	107*	39	113*	75	8	73*
COc1ccc(C#Cc2ccc([C@@H]3[C@@H](CO)N4CCCCN(C(=O)Nc5ccccc5)C[C@@H]34)cc2)cc1	-37	111*	6	83	93	31	102*
O=C(C[C@H]1CC[C@H](NC(=O)c2ccc3c(c2)OCO3)[C@@H](CO)O1)NC1Cc2ccccc2C1	9	-28	.	.	.	.	.
CCC(=O)Nc1ccc2c(c1)C(=O)N(C)C[C@@H](OC)[C@@H](C)CN(Cc1ccccn1)[C@H](C)CO2	-10	-18	.	.	.	.	.
N#Cc1ccc(-c2ccc([C@H]3[C@@H](CO)N4C(=O)CN(C(=O)C5CCCC5)C[C@H]34)cc2)cc1	-54	.	-2	.	.	.	.
Cc1noc(C)c1C(=O)N(C)C[C@@H]1OCc2ccccc2-c2ccccc2C(=O)N([C@H](C)CO)C[C@H]1C	-5	76	-1	.	.	.	.
Cc1ccc(S(=O)(=O)N(C)C[C@H]2Oc3cc(Br)ccc3S(=O)(=O)N([C@H](C)CO)C[C@@H]2C)cc1	-72	110*	8	107*	81	33	61*
COc1ccccc1-c1ccc([C@H]2[C@H](CO)N3CCCCN(C(=O)CN4CCOCC4)C[C@@H]23)cc1	-3	100*	-4	79	40	19	31*
C[C@H](CO)N1C[C@H](C)[C@H](CN(C)Cc2ccc(-c3ccccc3)cc2)Oc2ccc(NC(=O)CCN3CCOCC3)cc2CC1=O	-9	18	4	.	.	.	.
C[C@H](CO)N1C[C@H](C)[C@H](CN(C)Cc2ccc(C(=O)Nc3ccccc3N)cc2)Oc2c(NC(=O)C3CCCCC3)cccc2C1=O	?	79	-2	.	.	.	.
COc1ccc2c3c([nH]c2c1)[C@H](CO)N(C)CC31CCN(S(=O)(=O)c2cccc(F)c2)CC1	-60	.	7	.	.	.	.
C[C@H](CO)N1C[C@H](C)[C@@H](CN(C)Cc2cccnc2)Oc2cc(-c3cccnc3)ccc2S1(=O)=O	-15	101*!	1	67	45	20	64*
O=C(C[C@@H]1CC[C@H](NC(=O)Nc2cc(F)ccc2F)[C@H](CO)O1)Nc1ccccc1	.	.	-4	.	.	.	.
COc1ccc2c3c(n(C)c2c1)[C@@H](CO)N(Cc1ccncc1)CC31CN(C(=O)Cc2ccncc2)C1	-24	.	3	.	.	.	.
C[C@H]1CN([C@@H](C)CO)C(=O)c2c(c3ccccc3n2C)-c2ccccc2CO[C@H]1CN(C)S(=O)(=O)c1ccccc1C#N	-79	107*	4	91	76	?	85*
OC[C@@H]1[C@H](c2ccc(-c3ccccc3F)cc2)[C@H]2CN(Cc3ccncc3)CCCCN12	-18	107*	-13	93	85	46*	103*
COc1ccc(CN(C)C[C@H]2Oc3ccc(NC(=O)NC(C)C)cc3C(=O)N([C@H](C)CO)C[C@H]2C)cc1	7	-25	0	.	.	.	.
C[C@@H]1CN([C@H](C)CO)C(=O)CCCn2cc(nn2)CO[C@@H]1CN(C)S(=O)(=O)c1ccc2ccccc2c1	5	34	.	.	.	.	.
O=C(C[C@@H]1CC[C@@H]2[C@H](COC[C@@H](O)CN2Cc2ccccc2F)O1)N[C@@H]1CCN(Cc2ccccc2)C1	-19	99*	.	80	46	-18	-47
CN1C(=O)c2cc(NC(=O)Cc3cccs3)ccc2OC[C@H]2O[C@@H](CC(=O)N[C@H]3CCN(Cc4ccccc4)C3)CC[C@H]21	.	75	-2	.	.	.	.
Cc1ccc(S(=O)(=O)N(C)C[C@@H]2Oc3ccc(NC(=O)NC(C)C)cc3CC(=O)N([C@@H](C)CO)C[C@@H]2C)cc1	-34	9	7	.	.	.	.
CC(C)C(=O)Nc1ccc2c(c1)C(=O)N(C)[C@H]1CC[C@@H](CC(=O)NCc3ccccc3)O[C@@H]1CO2	1	27	4	.	.	.	.
SMILES	Pf Dd2 inh	T cruzi growth-1	C diff growth	T cruzi growth-2	T cruzi growth-3	NIH3T3 tox	3T3 cytotox 2
C[C@@H]1CN([C@H](C)CO)S(=O)(=O)c2ccc(C3=CCCCC3)cc2O[C@H]1CN(C)C(=O)Cc1ccncc1	-79	100*	-2	103*	66	28	36*
N#C[C@H]1[C@H](c2ccc(-c3ccccc3F)cc2)[C@H](CO)N1C(=O)C1CC1	-12	30	3	.	.	.	.
C[C@H](CO)N1C[C@H](C)[C@H](CN(C)C(=O)Nc2cc(F)ccc2F)Oc2cc(-c3cccc(C#N)c3)ccc2S1(=O)=O	-13	.	-1	.	.	.	.
COc1ccc(NC(=O)Nc2ccc3c(c2)C(=O)N([C@@H](C)CO)C[C@@H](C)[C@H](CN(C)Cc2ccc4c(c2)OCO4)OCCCC[C@H](C)O3)cc1	-60	76	4	.	.	.	.
CC(C)NC(=O)N(C)C[C@H]1Oc2cc(C#Cc3cccc(F)c3)ccc2S(=O)(=O)N([C@@H](C)CO)C[C@@H]1C	-22	116*	-8	99*	59	22	45*
COc1ccc(CN(C)C[C@H]2Oc3c(NC(=O)c4ccncc4)cccc3C(=O)N([C@@H](C)CO)C[C@@H]2C)cc1	1	100*	4	95	80	12	37*
CCCC#Cc1ccc2c(c1)O[C@H](CN(C)Cc1ccncc1)[C@H](C)CN([C@@H](C)CO)S2(=O)=O	-37	118*	7	90	65	?	41*

Source: PubChem BioAssay
